# PubChem BioAssay (EPA / NIEHS)
# “And” between values parts separate entries of the source, which are not always exact repeats. Equal values may be shown once. Inconclusive results are not listed. The source made the active and inactive calls. Rule for the calls, unless noted: active = hit-call score of the fitted dose curve at least 0.9, where 1 is the maximum; inactive = score below 0.9.
# Read-out: Thyroid Hormone Responsive (THRSP), THRSP (gene 7069)
# Test: LTEA_HepaRG_THRSP: Life Technologies and Expression Analysis (LTEA) Assay for Thyroid Hormone Responsive (THRSP) using HepaRG (AID 2283536)
# Details: mRNA level, 48 h; actives raise or lower the signal
# How it was run: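 Differentiated human HepaRG cells were exposed in duplicate for 48 h in serum-free induction medium to eight concentrations (top 100 uM, half-log steps, 0.5% DMSO). Expression was quantified by TaqMan qRT-PCR, normalized to ACTB, GAPDH and POLR2A, with bidirectional fitting against DMSO.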
SMILES,outcome,AC50
CCOP(=S)(OCC)SCSCC,inactive,
CCCCN(CCCC)SN(C)C(=O)Oc1cccc2c1OC(C)(C)C2,inactive,
Cc1ccc([N+](=O)[O-])cc1C,inactive,
CCCCc1ccccc1,inactive,
CSC(C)(C)C=NO,inactive,
CN(C)C(=O)Cl,inactive,
CCCCCCCc1ccc(O)cc1,inactive,
O=C(O)C(Cl)Cl,inactive,
O=[N+]([O-])c1ccc(Cl)c(Cl)c1,,10.8 µM (active)
CCOP(=S)(Oc1ccc([N+](=O)[O-])cc1)c1ccccc1 (stereo unspecified),,50 µM (active)
CCNc1nc(Cl)nc(NC(C)(C)C)n1,inactive,

# Read-out: UDP glucuronosyltransferase (UGT1A1), UGT1A1 (gene 54658)
# Test: LTEA_HepaRG_UGT1A1: Life Technologies and Expression Analysis (LTEA) Assay for UDP glucuronosyltransferase (UGT1A1) using HepaRG (AID 2283538)
# Details: mRNA level, 48 h; actives raise or lower the signal
# How it was run: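 Readout is UGT1A1 transcript level by qRT-PCR, normalized to three housekeeping genes, after 48 h chemical treatment of HepaRG cells. Concentrations ran from 100 uM down in half-log steps with 0.5% DMSO, and gain or loss relative to DMSO was fitted.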
SMILES,outcome,AC50
CCOP(=S)(OCC)SCSCC,inactive,
CCCCN(CCCC)SN(C)C(=O)Oc1cccc2c1OC(C)(C)C2,,10 µM (active)
Cc1ccc([N+](=O)[O-])cc1C,inactive,
CCCCc1ccccc1,inactive,
CSC(C)(C)C=NO,inactive,
CN(C)C(=O)Cl,inactive,
CCCCCCCc1ccc(O)cc1,inactive,
O=C(O)C(Cl)Cl,inactive,
O=[N+]([O-])c1ccc(Cl)c(Cl)c1,,13.5 µM (active)
CCOP(=S)(Oc1ccc([N+](=O)[O-])cc1)c1ccccc1 (stereo unspecified),,12.7 µM (active)
CCNc1nc(Cl)nc(NC(C)(C)C)n1,,6.03 µM (active)

# Read-out: UDP glucuronosyltransferase (UGT1A6), UGT1A6 (gene 54578)
# Test: LTEA_HepaRG_UGT1A6: Life Technologies and Expression Analysis (LTEA) Assay for UDP glucuronosyltransferase (UGT1A6) using HepaRG (AID 2283539)
# Details: mRNA level, 48 h; actives raise or lower the signal
# How it was run: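 Human HepaRG cells were dosed for 48 h in serum-free induction medium with 0.5% DMSO vehicle, eight-point half-log series from 100 uM, in duplicate. UGT1A6 mRNA was measured by qRT-PCR, normalized to ACTB, GAPDH, POLR2A, and fitted bidirectionally against DMSO.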
SMILES,outcome,AC50
CCOP(=S)(OCC)SCSCC,inactive,
CCCCN(CCCC)SN(C)C(=O)Oc1cccc2c1OC(C)(C)C2,inactive,
Cc1ccc([N+](=O)[O-])cc1C,inactive,
CCCCc1ccccc1,inactive,
CSC(C)(C)C=NO,inactive,
CN(C)C(=O)Cl,inactive,
CCCCCCCc1ccc(O)cc1,inactive,
O=C(O)C(Cl)Cl,,0.312 µM (active)
O=[N+]([O-])c1ccc(Cl)c(Cl)c1,inactive,
CCOP(=S)(Oc1ccc([N+](=O)[O-])cc1)c1ccccc1 (stereo unspecified),inactive,
CCNc1nc(Cl)nc(NC(C)(C)C)n1,inactive,

# Read-out: X-box binding protein 1 (XBP1), XBP1 (gene 7494)
# Test: LTEA_HepaRG_XBP1: Life Technologies and Expression Analysis (LTEA) Assay for X-box binding protein 1 (XBP1) using HepaRG (AID 2283540)
# Details: mRNA level, 48 h; actives raise or lower the signal
# How it was run: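 Differentiated human HepaRG cells in serum-free induction medium were exposed in duplicate for 48 h to eight half-log concentrations up to 100 uM in 0.5% DMSO. XBP1 mRNA was quantified by qRT-PCR, normalised to ACTB, GAPDH and POLR2A, with bidirectional fitting against DMSO.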
row,SMILES,outcome
1,CCOP(=S)(OCC)SCSCC,inactive
2,CCCCN(CCCC)SN(C)C(=O)Oc1cccc2c1OC(C)(C)C2,inactive
3,Cc1ccc([N+](=O)[O-])cc1C,inactive
4,CCCCc1ccccc1,inactive
5,CSC(C)(C)C=NO,inactive
6,CN(C)C(=O)Cl,inactive
7,CCCCCCCc1ccc(O)cc1,inactive
8,O=C(O)C(Cl)Cl,inactive
9,O=[N+]([O-])c1ccc(Cl)c(Cl)c1,inactive
10,CCOP(=S)(Oc1ccc([N+](=O)[O-])cc1)c1ccccc1 (stereo unspecified),inactive
11,CCNc1nc(Cl)nc(NC(C)(C)C)n1,inactive

# Tested on: not listed separately
# Test: ATG_XTT_Cytotoxicity: Cytotoxicity Assessment in the Attagene TRANS-FACTORIAL HepG2 Assay (AID 2283584; active = hit-call score of the fitted dose curve at least 0.9, where 1 is the maximum;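 for AC50: cells exposed to compound for 24 h before reading; active means loss of viability signal versus DMSO baseline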)
# Details: not given
# How it was run: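 HepG2 human liver cells, transiently transfected with multiple GAL4-UAS reporter units, were dosed and read at 24 h by XTT as cell number. Loss of signal was fitted relative to DMSO negative control baseline.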
SMILES,outcome,AC50
CC(O)C#N (stereo unspecified),inactive,
CCOP(=S)(OCC)SCSc1ccc(Cl)cc1,inactive,
CCOP(=O)(O)C(N)=O,inactive,
CCOP(=S)(OCC)SCS(=O)(=O)CC,inactive,
N#Cc1cc([N+](=O)[O-])ccc1N,inactive,
Nc1ccc([N+](=O)[O-])cc1Cl,inactive,
CCOP(=S)(OCC)SCSCC,inactive,
COP(=O)(CCC(=O)NCO)OC,inactive,
CCCCN(CCCC)SN(C)C(=O)Oc1cccc2c1OC(C)(C)C2,inactive,
N#C/C=C/c1ccccc1,inactive,
Cc1ccc([N+](=O)[O-])cc1C,inactive,
CCCCc1ccccc1,inactive,
N#Cc1c(-c2ccc(Cl)cc2)[nH]c(C(F)(F)F)c1Br,inactive,
CSC(C)(C)C=NO,inactive,
CC(C)(C)c1ccccc1OP(=O)(Oc1ccccc1)Oc1ccccc1,inactive,
Cc1cc(C)c(C(=O)P(=O)(c2ccccc2)c2ccccc2)c(C)c1,inactive,

SMILES,outcome,AC50
CCOC(=O)c1ccccc1N,inactive,
CN(C)C(=O)Cl,inactive,
Cn1[nH]nnc1=S,inactive,
O=[N+]([O-])c1cc(Cl)ccc1Cl,inactive,
CCCCCCCc1ccc(O)cc1,,152 µM (active) and 185 µM (active) and 129 µM (active)
O=C(O)C(Cl)Cl,inactive,
O=[N+]([O-])c1ccc(Cl)c(Cl)c1,inactive,
CC(C)CBr,inactive,
N#Cc1ccc(O)cc1,inactive,
CCCCC(CC)COP(=O)(Oc1ccccc1)Oc1ccccc1 (stereo unspecified),inactive,
CCOP(=S)(Oc1ccc([N+](=O)[O-])cc1)c1ccccc1 (stereo unspecified),inactive,
Nc1ccc(Sc2ccc(N)cc2)cc1,inactive,
O=C(O)CF,inactive,
CCNc1nc(Cl)nc(NC(C)(C)C)n1,inactive,
CC(Cl)CN(C)C (stereo unspecified),inactive,
Oc1ccc(I)cc1,inactive,
